# Results taken from the supplement of paper PMC7156485.
# ± gives the standard deviation of the averaged measurements.
# System: TDF
# Assay: cell number relative to DMSO (% of DMSO); higher = more cells (less growth inhibition / toxicity)
# Conditions: concentration: 10 µM; 24 h
# In short: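 HCC1569 and TDF cells (800 per well, 384-well plates, RPMI with 10% FBS) were treated with compounds at 10 µM for 24 h at 37 °C, in triplicate. Cells were fixed in 3.7% formaldehyde and stained with a rabbit anti-H1.0 antibody, an AlexaFluor 647 secondary and DAPI; six fields per well were imaged at ×10. H1.0 nuclear intensity or cell number is expressed as percent of the plate DMSO control, taking the median of replicates. HCC1569 values were smoothed for positional effects.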
# 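Further: TDF denotes transformed human dermal fibroblasts of mesenchymal origin.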
row,Structure (SMILES),cell number
1,Cl.FC(F)(F)c1cccc(C2=CCN(CCc3ccc4ccccc4c3)CC2)c1,96.7
2,COC(=O)C(N)CCCN=C(N)N[N+](=O)[O-].Cl [NG-Nitro-L-arginine methyl ester hydrochloride],109
3,CC1=CC(=O)C2=C(C)CC(O)C3C(C)C(=O)OC3C12 (centres undefined) [Austricin],97.7
4,CC(=O)C1CCC2C3CCC4CC(O)CCC4(C)C3CCC12C (stereo not drawn) [5alpha-Pregnan-3alpha-ol-20-one],107
5,CCN1CC2(OC(=O)c3ccccc3NC(C)=O)CCC(OC)C34C1C(CC23)C1(O)CC(OC)C2CC4C1(O)C2OC (centres undefined) [Lappaconitine],103
6,COC1=CC(=O)OC(C=Cc2ccccc2)C1 (racemic),92
7,NC(Cc1ccc(N(CCCl)CCCl)cc1)C(=O)O (centres undefined) [Melphalan],69.2 ± 5.8
8,Cl.Cl.Oc1ccc2c3c1OC1c4[nH]c5c(c4CC4(O)C(C2)N(CC2CC2)CCC314)CC1(O)C2Cc3ccc(O)c4c3C1(CCN2CC1CC1)C5O4 (centres undefined) [nor-Binaltorphimine dihydrochloride],114
9,CC(C)C1(NC(=O)C2CC3c4cccc5[nH]cc(c45)CC3N(C)C2)OC2(O)C3CCCN3C(=O)C(Cc3ccccc3)N2C1=O.CS(=O)(=O)O (centres undefined) [Dihydroergocristine methanesulfonate],109
10,C=CCN1CCC23c4c5ccc(O)c4OC2C(=O)CCC3(O)C1C5 (centres undefined) [Naloxone],96.7
11,COc1ccccc1CN[C@H]1C2CCN(CC2)[C@H]1C(c1ccccc1)c1ccccc1,97.3
12,CC(Cc1ccc2c(c1)OC(C(=O)[O-])(C(=O)[O-])O2)NCC(O)c1cccc(Cl)c1.[Na+].[Na+] (centres undefined),106
13,"COc1ccc2c(c1OC)C(=O)OC2C1c2cc3c(cc2CCN1C)OCO3 (single isomer, unassigned; (+)) [(+)-Hydrastine]",104
14,CCCN1CCCC(c2cccc(C#N)c2)C1.Cl (stereo not drawn) [S(-)-DS 121 hydrochloride],96.1
15,COC12CC(COC(=O)c3cncc(Br)c3)CN(C)C1Cc1cn(C)c3cccc2c13 (centres undefined) [Nicergoline],102
16,COC1C(O)C(C)OC(OC2CCC3(C=O)C(CCC4C3CCC3(C)C(C5=CC(=O)OC5)CCC43O)C2)C1O (centres undefined) [Peruvoside],44
17,Cl.Oc1ccc2c3c1OC1C(O)CCC4(O)C(C2)N(CC2CCC2)CCC314 (centres undefined) [Nalbuphine hydrochloride],104
18,CC1CN(C2CCC(C#N)(c3ccc(F)cc3)CC2)CCC1(C(=O)O)c1ccccc1.Cl (centres undefined) [Levocabastine.HCl],103
19,COc1ccc(O)c(C(C)(C)C)c1,107
20,CC=C1CN2CCC34C(=C(CC=O)C1CC23)Nc1ccccc14 (centres undefined) [Norfluorocurarine],104

row,Structure (SMILES),cell number
1,COc1ccc(C(=O)N2CCCC2=O)cc1 [Aniracetam],97.8 ± 14
2,CN1CCC23CCCCC2C1Cc1ccc(O)cc13.O=C(O)C(O)C(O)C(=O)O [Dextrorphan D-tartrate],105
3,CN1C2CC(OC(=O)C(CO)c3ccccc3)CC1C1OC12 (centres undefined) [Scopolamine],105
4,CCOC(=O)c1ncn2c1C1CCCN1C(=O)c1cc(OC)ccc1-2 (centres undefined),108
5,CCn1cc(C(=O)O)c(=O)c2cc3c(cc21)OCO3 [Oxolinic acid],109
6,CCCCCN(C)CCC(O)(P(=O)([O-])O)P(=O)(O)O.[Na+],105
7,CC(C)(C)C1(O)CC2OC(=O)CC23C(=O)OC2OC(=O)C(O)C231 (centres undefined) [Bilobalide],109
8,CCCCCCCCCCCCCCCCOCC(O)COP(=O)([O-])OCC[N+](C)(C)C (centres undefined),105
9,CCN(C)C(=O)Oc1cccc([C@H](C)N(C)C)c1.O=C(O)C(O)C(O)C(=O)O,98.9
10,CC(=O)NBr [N-Bromoacetamide],101
11,"CCCC[N+]1(C)C2CC(OC(=O)C(CO)c3ccccc3)CC1C1OC12.[Br-] (single isomer, unassigned; (-)) [(-)-Scopolamine,n-Butyl-, bromide]",106
12,Cl.NC(=O)c1ccc(OCC(O)CN2CC=C(c3ccc(F)cc3)CC2)cc1 (centres undefined),107
13,CN1CC(C(=O)NC2(C)OC3(O)C4CCCN4C(=O)C(Cc4ccccc4)N3C2=O)C=C2c3cccc4[nH]cc(c34)CC21 (centres undefined) [Ergotamine],108
14,CC1CCCC=CC2CC(O)CC2C(O)C=CC(=O)O1 (centres undefined) [Brefeldin A],52.6
15,CC(C)(C)NCC(O)c1ccccc1Cl (centres undefined) [Tulobuterol],101
16,CC(C)N(CCC(C(N)=O)(c1ccccc1)c1ccccn1)C(C)C (centres undefined) [Disopyramide],106
17,NC(=O)COc1c(F)cc(SCCNS(=O)(=O)c2ccccc2)cc1F,102
18,OC1CN2CCCC(O)C2C1O (centres undefined) [Swainsonine],98.6
19,COc1cc2c(cc1O)CCNC2C (centres undefined) [Salsoline],104
